Compound activity (PubChem)
STK33 kin inh: inhibitors of human STK33 kinase; AID 2322; ADP-Glo luminescence, MBP substrate; 27,000 compounds, 0.44% hits; Q9BYT3; inhibition, % at 12.5 µM; in the data active means inhibition above about 20%; inconclusive means no clear call, values can overlap the other calls
ID4 binder: ID4 (human) binding | 31,000 compounds, 1.2% hits | AID 624137 | calls only | small molecule microarray, Flag-ID4 binding, fluorescence F/B | P47928; call rule not given here;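 further: a binder raises fluorescence above local background on the spot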
Target sequence (P47928 whole entry, looked up): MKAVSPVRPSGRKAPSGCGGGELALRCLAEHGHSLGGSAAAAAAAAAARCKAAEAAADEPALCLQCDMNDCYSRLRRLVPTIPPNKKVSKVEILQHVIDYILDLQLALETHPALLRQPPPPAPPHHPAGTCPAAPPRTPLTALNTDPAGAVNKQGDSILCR
p53 PUMA act: re-activators of the mutant p53 pathway | SW480 PUMA-promoter luciferase, p53 mutant reactivation | activation, % at 9.98 µM | 28,000 compounds, 1.5% hits | AID 624151; in the data active means activation above about 52%; inconclusive means no clear call, values can overlap the other calls
Numbers without * were called inactive. The list is not random: actives were taken first. Their share in the collection is about 2%.

CC(C)(C)c1ccc(S(=O)(=O)NCCC(=O)O)cc1 was read as STK33 kin inh 0, ID4 binder inactive and p53 PUMA act -5.
COc1c(CO)c(O)cc2c1C(=O)c1ccccc1C2=O was read as STK33 kin inh 4 and p53 PUMA act -11.
For O=C(COc1ccc2ccccc2c1Br)NCc1ccco1 the results were STK33 kin inh -5, ID4 binder inactive and p53 PUMA act 85*.
`N#Cc1ccc(NC(=O)c2ccc(Br)o2)cc1` gave ID4 binder inactive and p53 PUMA act 64*.
For COc1ccccc1NC(=O)CSc1ccccn1 the results were STK33 kin inh 2, ID4 binder inactive and p53 PUMA act 27.
`C[C@H](CO)N1C[C@H](C)[C@@H](CN(C)Cc2ccc(C(=O)O)cc2)Oc2ccc(NC(=O)CCCN(C)C)cc2C1=O` gave ID4 binder inactive and p53 PUMA act -1.
For O=C(O)CCC(=O)Nc1cccc(C(F)(F)F)c1 the results were STK33 kin inh 1, ID4 binder inactive and p53 PUMA act -6.
`OC(COc1ccc2ccccc2c1Br)Cn1cnc(-c2ccccc2)c1` (stereo unspecified) gave STK33 kin inh 1, ID4 binder inactive and p53 PUMA act 5.
For CCCN1CCC2(CC1)C(C#N)=C(S)NC(=O)C2C#N (stereo unspecified) the results were STK33 kin inh 1.
COc1c(Cc2ccccc2O)c(O)c(Cc2ccccc2O)c(O)c1C(=O)CCc1ccccc1 was read as STK33 kin inh -14.
`Cc1ccc(-c2cc(-c3c(C)nn(C)c(=O)c3N)[nH]n2)cc1` gave ID4 binder inactive and p53 PUMA act 86*.
C[C@@H]1CN([C@@H](C)CO)C(=O)c2cc(NC(=O)CCCN(C)C)ccc2O[C@@H]1CN(C)Cc1ccc(C(=O)O)cc1 was read as ID4 binder active and p53 PUMA act -2.
For N#Cc1c(-c2ccc(Cl)cc2)[nH]c(SCc2ccccc2)nc1=S the results were STK33 kin inh -4.
`O=C1/C(=C/c2cn[nH]c2-c2ccc(F)cc2)CS/C1=C\c1cn[nH]c1-c1ccc(F)cc1` gave ID4 binder inactive and p53 PUMA act 4.
O=C1O[C@H](c2ccccc2)[C@H](c2ccccc2)N2[C@H]1[C@@H](C(=O)N1CCN(c3ncccn3)CC1)[C@]1(C(=O)Nc3ccc(C#CC4(O)CCCCCC4)cc31)[C@H]2c1ccccc1OCCO was read as STK33 kin inh 9.
For COc1ccc(NC(=O)CSc2ccccn2)c([N+](=O)[O-])c1 the results were STK33 kin inh 0, ID4 binder inactive and p53 PUMA act 62*.
`CC(=O)Nc1ccc(NC(=O)CSc2nnc(-c3ccc(N)cc3)n2C)cc1` gave STK33 kin inh 0, ID4 binder inactive and p53 PUMA act 4.
For COC(=O)Nc1sc2c(c1C(=O)NCc1ccco1)CCC2 the results were STK33 kin inh 3, ID4 binder inactive and p53 PUMA act 2.
`CCCn1nnnc1NC(=O)COc1ccc(Cl)c(C)c1` gave STK33 kin inh -1, ID4 binder inactive and p53 PUMA act -11.
Screening CCc1ccc(OCC(=O)Nc2ccc3oc(-c4ccccc4F)nc3c2)cc1 returned STK33 kin inh 1, ID4 binder inactive and p53 PUMA act -29.
For N#Cc1cccc(NC(=O)CCCN2C(=O)c3ccccc3C2=O)c1 the results were STK33 kin inh 0, ID4 binder active and p53 PUMA act 12.
Screening Cc1coc(C)c1C(=O)CC1(O)C(=O)N(CCCC#N)c2ccccc21 (stereo unspecified) returned STK33 kin inh 5, ID4 binder inactive and p53 PUMA act -5.
CC(C)c1ccc(NN2C(=O)CC(c3ccccc3)C2=O)cc1 (stereo unspecified) was read as STK33 kin inh -1.
Screening COc1ccc(S(=O)(=O)N(C)CC(=O)Nc2cc([N+](=O)[O-])ccc2C)cc1C returned STK33 kin inh -2, ID4 binder inactive and p53 PUMA act -1.
`O=C(NCCc1c[nH]c2ccccc12)Nc1cccc2ccccc12` gave STK33 kin inh 4, ID4 binder inactive and p53 PUMA act 13.
CC(=O)N1C(=S)NC(=O)C1c1ccccc1 (stereo unspecified) was read as STK33 kin inh -1.
`Cc1ccc(S(=O)(=O)N[C@@H](Cc2ccccc2)C(=O)CCl)cc1` gave STK33 kin inh 8 and p53 PUMA act -90.
Screening CCn1c(SCC(=O)Nc2ccc(C(N)=O)cc2)nnc1-c1ccc(F)cc1 returned STK33 kin inh 0, ID4 binder active and p53 PUMA act -5.
For CCc1cc2c(SCC(=O)c3ccc(C)cc3)ncnc2s1 the results were STK33 kin inh 0, ID4 binder inactive and p53 PUMA act 65*.
`O=C(CS)NCCCCCCNC(=O)[C@H]1C[C@H]2C(=O)NCC(=O)N2[C@H]1c1cccc(OCCO)c1` gave STK33 kin inh -2.
For C[C@H]1CN([C@@H](C)CO)C(=O)c2cc(NS(=O)(=O)c3cn(C)cn3)ccc2O[C@@H]1CN(C)Cc1ccccc1 the results were ID4 binder active and p53 PUMA act 4.
For CCC(Sc1nc(C)cc(C)n1)C(=O)Nc1ccc(-c2nc3ccc(C)cc3s2)cc1 (stereo unspecified) the results were STK33 kin inh 2, ID4 binder inactive and p53 PUMA act 85*.
C=CCNC(=O)[C@@H]1[C@H]2C(=O)O[C@H](c3ccccc3)[C@H](c3ccccc3)N2[C@H](c2ccc(OCCO)cc2)[C@@]12C(=O)Nc1ccc(C#CCNC(N)=O)cc12 was read as STK33 kin inh 20* and ID4 binder inactive.
For Cc1ccc(-c2nc3ccccc3[nH]2)cc1NC(=O)COc1ccc(C(C)C)cc1 the results were STK33 kin inh 1, ID4 binder inactive and p53 PUMA act 1.
Screening Cc1ccc(S(=O)(=O)NC2CCN(Cc3ccc(OCCO)cc3)CC2)cc1 returned STK33 kin inh 2 and ID4 binder active.
Screening NS(=O)(=O)c1ccc(NC(=S)NCc2cccnc2)cc1 returned STK33 kin inh 5, ID4 binder inactive and p53 PUMA act -14.
Screening C/C=C(/C)C(=O)O[C@@H](C)[C@@](C)(O)C(=O)O[C@H](C)[C@@H](OC(=O)/C(C)=C\C)c1cc(OC)c2c(c1)OCO2 returned STK33 kin inh -10.
CCN(CC)S(=O)(=O)c1ccc(C(=O)Nc2ccc3c(c2)OC(C)(C)O3)cc1 was read as STK33 kin inh 0.
O=C(COc1ccccc1CO)Nc1ccccc1 was read as STK33 kin inh -4, ID4 binder inactive and p53 PUMA act 77*.
Screening CS(=O)(=O)Nc1ccc(C(=O)NCc2cccnc2)cc1 returned STK33 kin inh 0, ID4 binder inactive and p53 PUMA act 8.
For C[C@H](O)c1nc2ccccc2c(=O)[nH]1 the results were STK33 kin inh 0 and p53 PUMA act -7.
`COc1ccc(NC(=O)COc2ccc(CO)cc2OC)cc1` gave STK33 kin inh -1, ID4 binder inactive and p53 PUMA act 9.
For CC(=O)Nc1ccc(OCC(=O)Nc2ccc(Cl)c(Cl)c2)cc1 the results were STK33 kin inh 4, ID4 binder inactive and p53 PUMA act 65*.
COc1ccccc1NC(=O)CSc1nnc(-c2ccc(Cl)cc2)o1 was read as STK33 kin inh 6, ID4 binder inactive and p53 PUMA act 89*.
O=c1c(C(F)(F)F)cccn1Cc1ccccc1 was read as STK33 kin inh -1.
Cc1ccc2[nH]c(C)c(CCC(=O)O)c(=O)c2c1 was read as STK33 kin inh -1, ID4 binder inactive and p53 PUMA act -5.
